Source: the supplement of paper PMC8728848
Only a selection was taken, and the strongest signals are over-represented in it overall.

Tests used:
Assay in all cases: glycan array binding signal (z-score within array); higher = stronger binding
Conditions in all cases: glycan notation: IUPAC condensed, linker removed
Gal(b1-6)Gal = target: Gal(b1-6)Gal
In short: (§1)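 From the Consortium for Functional Glycomics database, 3228 arrays were curated, keeping only those whose protein sequence was available. Binding is given as a within-array Z-score averaged across arrays sharing a protein sequence and across linkers. Negative Z-scores can be read as non-binding.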

Gal3S6S(b1-4)GlcNAc = target: Gal3S6S(b1-4)GlcNAc
In short: as §1

Gal3S6S(b1-4)GlcNAc6S = target: Gal3S6S(b1-4)GlcNAc6S
In short: as §1

Gal4S6S(b1-4)GlcNAc = target: Gal4S6S(b1-4)GlcNAc
In short: as §1

Gal6S(b1-4)Glc = target: Gal6S(b1-4)Glc
In short: as §1

[1] = target: GlcA3S(b1-3)Gal(b1-4)GlcNAc(b1-2)Man
In short: as §1

[2] = target: GlcNAc(a1-4)Gal(b1-4)GlcNAc(b1-3)Gal(b1-4)GlcNAc
In short: as §1

[3] = target: GlcNAc(b1-2)[GlcNAc(b1-4)]Man(a1-3)[GlcNAc(b1-2)Man(a1-6)]Man(b1-4)GlcNAc(b1-4)GlcNAc
In short: as §1

[4] = target: GlcNAc(b1-3)Gal(b1-4)GlcNAc(b1-3)Gal(b1-4)GlcNAc(b1-3)Gal(b1-4)GlcNAc(b1-3)Gal(b1-4)GlcNAc(b1-2)[GlcNAc(b1-3)Gal(b1-4)GlcNAc(b1-3)Gal(b1-4)GlcNAc(b1-3)Gal(b1-4)GlcNAc(b1-3)Gal(b1-4)GlcNAc(b1-6)]Man(a1-6)[GlcNAc(b1-3)Gal(b1-4)GlcNAc(b1-3)Gal(b1-4)GlcNAc(b1-3)Gal(b1-4)GlcNAc(b1-3)Gal(b1-4)GlcNAc(b1-2)Man(a1-3)]Man(b1-4)GlcNAc(b1-4)[Fuc(a1-6)]GlcNAc
In short: as §1

[5] = target: GlcNAc(b1-3)[GlcNAc(b1-6)]Gal(b1-4)GlcNAc
In short: as §1

[6] = target: Man(a1-2)Man(a1-2)Man(a1-3)Man
In short: as §1

[7] = target: Man(a1-3)[Man(a1-6)]Man(b1-4)GlcNAc(b1-4)[Fuc(a1-6)]GlcNAc
In short: as §1

[8] = target: Neu5Ac(a2-3)Gal(b1-3)GalNAc(b1-4)[Neu5Ac(a2-3)]Gal(b1-4)Glc
In short: as §1

[9] = target: Neu5Ac(a2-3)Gal(b1-3)GlcNAc(b1-6)GalNAc
In short: as §1

[10] = target: Neu5Ac(a2-3)Gal(b1-3)[Fuc(a1-4)]GlcNAc(b1-3)Gal(b1-4)[Fuc(a1-3)]GlcNAc
In short: as §1

[11] = target: Neu5Ac(a2-3)Gal(b1-3)]Neu5Ac(a2-3)Gal(b1-4)]GlcNAc
In short: as §1

[12] = target: Neu5Ac(a2-3)Gal(b1-4)GlcNAc(b1-2)Man(a1-3)[GlcNAc(b1-4)][Neu5Ac(a2-3)Gal(b1-4)GlcNAc(b1-2)Man(a1-6)]Man(b1-4)GlcNAc(b1-4)GlcNAc
In short: as §1

[13] = target: Neu5Ac(a2-3)Gal(b1-4)GlcNAc(b1-2)Man(a1-3)[Neu5Ac(a2-3)Gal(b1-4)GlcNAc(b1-2)Man(a1-6)]Man(b1-4)GlcNAc(b1-4)GlcNAc
In short: as §1

[14] = target: Neu5Ac(a2-3)Gal(b1-4)GlcNAc(b1-3)Gal(b1-4)GlcNAc(b1-3)Gal(b1-4)GlcNAc(b1-2)Man(a1-3)[Neu5Ac(a2-3)Gal(b1-4)GlcNAc(b1-3)Gal(b1-4)GlcNAc(b1-3)Gal(b1-4)GlcNAc(b1-2)Man(a1-6)]GalNAc
In short: as §1

[15] = target: Neu5Ac(a2-3)Gal(b1-4)GlcNAc6S
In short: as §1

[16] = target: Neu5Ac(a2-3)Gal(b1-4)[Fuc(a1-3)]GlcNAc(b1-3)GalNAc
In short: as §1

[17] = target: Neu5Ac(a2-6)Gal(b1-4)GlcNAc(b1-2)Man(a1-6)[Man(a1-3)]Man(b1-4)GlcNAc(b1-4)GlcNAc
In short: as §1

[18] = target: Neu5Ac(a2-6)Gal(b1-4)GlcNAc(b1-2)[Neu5Ac(a2-6)Gal(b1-4)GlcNAc(b1-6)]Man(a1-6)[Neu5Ac(a2-6)Gal(b1-4)GlcNAc(b1-2)Man(a1-3)][GlcNAc(b1-4)]Man(b1-4)GlcNAc(b1-4)GlcNAc
In short: as §1

[19] = target: Neu5Ac(a2-6)Gal(b1-4)GlcNAc(b1-3)Gal(b1-4)GlcNAc(b1-3)Gal(b1-4)GlcNAc(b1-2)Man(a1-3)[Neu5Ac(a2-6)Gal(b1-4)GlcNAc(b1-3)Gal(b1-4)GlcNAc(b1-3)Gal(b1-4)GlcNAc(b1-2)Man(a1-6)]GalNAc
In short: as §1

Neu5Ac(a2-6)GalNAc = target: Neu5Ac(a2-6)GalNAc
In short: as §1

[20] = target: Neu5Ac(a2-8)Neu5Ac(a2-3)[GalNAc(b1-4)]Gal(b1-4)Glc
In short: as §1

[21] = target: Neu5Gc(a2-3)Gal(b1-4)GlcNAc
In short: as §1

[22] = target: Neu5Gc(a2-3)Gal(b1-4)[Fuc(a1-3)]GlcNAc
In short: as §1

[23] = target: Neu5Gc(b2-6)Gal(b1-4)GlcNAc
In short: as §1

B1: MtEccB1 (Mycobacterium tuberculosis H37Rv), O69734 (protein)
chain: MGLRLTTKVQVSGWRFLLRRLEHAIVRRDTRMFDDPLQFYSRSIALGIVVAVLILAGAALLAYFKPQGKLGGTSLFTDRATNQLYVLLSGQLHPVYNLTSARLVLGNPANPATVKSSELSKLPMGQTVGIPGAPYATPVSAGSTSIWTLCDTVARADSTSPVVQTAVIAMPLEIDASIDPLQSHEAVLVSYQGETWIVTTKGRHAIDLTDRALTSSMGIPVTARPTPISEGMFNALPDMGPWQLPPIPAAGAPNSLGLPDDLVIGSVFQIHTDKGPQYYVVLPDGIAQVNATTAAALRATQAHGLVAPPAMVPSLVVRIAERVYPSPLPDEPLKIVSRPQDPALCWSWQRSAGDQSPQSTVLSGRHLPISPSAMNMGIKQIHGTATVYLDGGKFVALQSPDPRYTESMYYIDPQGVRYGVPNAETAKSLGLSSPQNAPWEIVRLLVDGPVLSKDAALLEHDTLPADPSPRKVPAGASGAP
- glycan array binding signal (z-score) (Gal(b1-6)Gal): -0.836
- glycan array binding signal (z-score) (Gal3S6S(b1-4)GlcNAc): 0.192
- glycan array binding signal (z-score) (Gal3S6S(b1-4)GlcNAc6S): 3.9
- glycan array binding signal (z-score) (Gal4S6S(b1-4)GlcNAc): 3.03
- glycan array binding signal (z-score) (Gal6S(b1-4)Glc): 0.586
- glycan array binding signal (z-score) [1]: -1.14
- glycan array binding signal (z-score) [2]: 0.812
- glycan array binding signal (z-score) [3]: -0.488
- glycan array binding signal (z-score) [4]: 3.92
- glycan array binding signal (z-score) [5]: -0.11
- glycan array binding signal (z-score) [6]: -1.02
- glycan array binding signal (z-score) [7]: 0.339
- glycan array binding signal (z-score) [8]: 3.37
- glycan array binding signal (z-score) [9]: -0.342
- glycan array binding signal (z-score) [10]: 0.263
- glycan array binding signal (z-score) [11]: 0.038
- glycan array binding signal (z-score) [12]: 4.06
- glycan array binding signal (z-score) [13]: -1.57
- glycan array binding signal (z-score) [14]: 2.66
- glycan array binding signal (z-score) [15]: 1.54
- glycan array binding signal (z-score) [16]: 0.588
- glycan array binding signal (z-score) [17]: 0.711
- glycan array binding signal (z-score) [18]: -0.566
- glycan array binding signal (z-score) [19]: 2.47
- glycan array binding signal (z-score) (Neu5Ac(a2-6)GalNAc): -0.143
- glycan array binding signal (z-score) [20]: 0.156
- glycan array binding signal (z-score) [21]: -0.509
- glycan array binding signal (z-score) [22]: 0.844
- glycan array binding signal (z-score) [23]: -0.779
